# Laboratory results from PubChem BioAssay (NCI).
# About 83,000 compounds went through this panel and 20% of them were active in at least one assay; those are over-represented in the sample as a whole.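 A percent growth of 40 corresponds to 60% growth inhibition; 0 means no net growth; -100 means all cells died. Active threshold: below 10.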 Unmarked numbers belong to inactive results. Calls of active or inactive are those of the source.
# How the values were obtained:
# Assay in all cases: NCI-60 one-dose screen, 48 h (100 = growth as untreated, 0 = no growth, -100 = all killed)
# Details in all cases: 10 µM unless noted
# RPMI-8226 leukemia = tested on: RPMI-8226 leukemia
# OVCAR-8 ovarian = tested on: OVCAR-8 ovarian
# OVCAR-5 ovarian = tested on: OVCAR-5 ovarian
# OVCAR-4 ovarian = tested on: OVCAR-4 ovarian
# SK-OV-3 ovarian = tested on: SK-OV-3 ovarian
# IGROV1 ovarian = tested on: IGROV1 ovarian
# OVCAR-3 ovarian = tested on: OVCAR-3 ovarian
# HS 578T breast = tested on: HS 578T breast
# SR leukemia = tested on: SR leukemia
# NCI/ADR-RES ovarian = tested on: NCI/ADR-RES ovarian
SMILES,growth (RPMI-8226 leukemia),growth (OVCAR-8 ovarian),growth (OVCAR-5 ovarian),growth (OVCAR-4 ovarian),growth (SK-OV-3 ovarian),growth (IGROV1 ovarian),growth (OVCAR-3 ovarian),growth (HS 578T breast),growth (SR leukemia),growth (NCI/ADR-RES ovarian)
N#Cc1c(-c2ccco2)nc2c(c(-c3ccccc3)nn2-c2ccccc2)c1-c1ccc(O)cc1,55.3%,55.2%,93.4%,77.7%,46.4%,84.2%,86%,53.8%,,
CC(C)(C)CC(C)(C)c1ccc(OCCOCC[N+](C)(C)CC(=O)[O-])cc1,,105%,102%,,109%,100%,113%,114%,94.8%,111%
CC1=NN(c2ccc(S(=O)(=O)O)cc2Cl)C(=O)C1,104%,99.9%,94.3%,102%,105%,105%,158%,131%,,98.9%
O=C1/C(=C\c2ccco2)SC(=S)N1CCc1ccc(O)cc1,83.1%,102%,103%,90.3%,100%,94.6%,105%,99.5%,,103%
CN1CCN(CCOc2ccc(-c3cnc4c(-c5cccc(F)c5)cnn4c3)cc2)CC1,,69.8%,,65.5%,106%,63.8%,56.1%,77.6%,-12.8% (active),72.8%
O=C1C=C(C(O)c2ccc(O)cc2)C(=O)c2ccccc21 (stereo not given),,104%,99.7%,,85.8%,86.3%,96.2%,120%,87.7%,105%
O=C(NO)c1ccc(Cn2c(=O)n(-c3ccccc3)c(=O)c3ccccc32)cc1,14.8%,-6.49% (active),62.2%,18.7%,26.3%,33.5%,24.2%,57.8%,,101%
COc1ccc(-c2nc3c(c(C)nn3-c3ccc(F)cc3)c(=O)[nH]2)cc1,89.8%,60.7%,85.9%,-39.3% (active),31.5%,53.8%,55%,63.4%,,63.9%
N#Cc1c(-c2ccc(O)cc2)c2c(N)nn(-c3ccccc3)c2[nH]c1=O,101%,105%,105%,113%,102%,93%,110%,104%,,102%
O=C1C(=O)N(CCCCn2cc(-c3ccccc3)nn2)c2ccccc21,95.6%,103%,102%,106%,111%,101%,111%,99.1%,,104%
CN(C)CCCCC(C(=O)CBr)(c1ccccc1)c1ccccc1,,25.8%,45.2%,12.1%,79.1%,44.4%,-44% (active),,8.41% (active),43.9%
Nc1c(C(=O)Nc2c(Cl)cccc2Cl)sc2nc3c(cc12)C(=O)CCC3,65.5%,62.7%,86.5%,65.6%,32.2%,71.9%,11.2%,13.4%,,17.1%
COc1cc(-c2cc3ncccc3c3[nH]c(=O)c4cccnc4c23)cc(OC)c1OC,6.32% (active),35.9%,45.4%,58.1%,11.2%,50.1%,33.6%,10.6%,,22.1%
O=C(O)/C(=C/c1ccc(O)cc1)c1ccccc1,95.5%,95.7%,84.4%,98.7%,112%,99%,103%,,,94.6%
S=c1[nH]nc2ccccn12,108%,125%,108%,,114%,115%,124%,98.5%,,100%
Fc1cccc(-c2[nH]nc3nc(Nc4cccnc4)sc23)c1,27.2%,54%,86.9%,,41%,51.4%,-18.3% (active),69.4%,,21.6%

SMILES,growth (RPMI-8226 leukemia),growth (OVCAR-8 ovarian),growth (OVCAR-5 ovarian),growth (OVCAR-4 ovarian),growth (SK-OV-3 ovarian),growth (IGROV1 ovarian),growth (OVCAR-3 ovarian),growth (HS 578T breast),growth (SR leukemia),growth (NCI/ADR-RES ovarian)
c1ccc(CN2C(c3ccccc3)=Nc3ccccc3C2c2c[nH]c3ccccc23)cc1 (stereo not given),4.99% (active),,,27.1%,71.6%,19.3%,57.6%,52.3%,,30.2%
Brc1cnc2[nH]cc(-c3nnc(-c4ccccc4)o3)c2c1,85%,,96.5%,71.3%,,41.2%,70.2%,79.2%,,80%
COC(=O)[C@]12CC[C@@H](C)[C@H](C)[C@@H]1C1=CC[C@@H]3[C@@]4(C)C[C@@H](OC(C)=O)[C@H](O)[C@@](C)(CO)[C@@H]4[C@H](O)C[C@@]3(C)[C@]1(C)CC2,,-60.9% (active),-78.2% (active),-79.6% (active),-95.4% (active),-58.8% (active),-85% (active),-50.5% (active),,-67.6% (active)
Cc1ccc2[nH]cc(-c3nc(-c4cn(C)c5ncccc45)cs3)c2c1,62.7%,85.8%,108%,,102%,108%,106%,99%,,66.7%
Fc1ccc2[nH]cc(-c3nc(-c4c[nH]c5ncccc45)cs3)c2c1,31.5%,36.6%,86.1%,,58.9%,32.5%,44.5%,31.4%,,27.1%
N=C(N)c1ccc(S(N)(=O)=O)cc1,128%,100%,88.2%,102%,115%,110%,113%,,,97.5%
c1ccc2c(-c3nc(-c4c[nH]c5ncccc45)cs3)c[nH]c2c1,76.7%,98.4%,119%,,88.6%,59.3%,102%,110%,,107%
NC(=O)NCC1CCCCC1,108%,114%,,102%,109%,101%,109%,112%,,95.1%
CC(=O)c1c(C)[nH]c(-c2nc3ccc(N4CCN(C)CC4)cc3[nH]2)c1-c1ccc(OCC2CCOCC2)cc1,-2.05% (active),38%,43.8%,35.7%,13.5%,16.2%,30.7%,19.5%,,31.7%
Cn1cc(-c2nc(-c3c[nH]c4ncccc34)cs2)c2cc(Br)ccc21,72.6%,104%,82.9%,,91.9%,76%,118%,98%,,
CCSc1ncnc2c1ncn2C1OC(CO)C(O)C1O (stereo not given),38.5%,29.5%,29.5%,46.1%,41.3%,2.14% (active),23.4%,,,25.4%
Cn1cc(-c2nc(-c3c[nH]c4ncccc34)cs2)c2cc(Cl)ccc21,34.2%,63.2%,60.3%,,71.7%,46.3%,69.9%,61.6%,,44.7%
Cc1cc(N=O)cc(C(C)(C)C)c1O,,103%,108%,97.7%,75.8%,98.6%,105%,,,99.3%
CC(Cc1ccco1)C(=O)NC(N)=O (stereo not given),,101%,,108%,120%,108%,111%,109%,,104%
Nc1nc(N)c2nc3c(nc2n1)CCCCCCCCCC3,85.6%,39.9%,69.4%,61.9%,78.9%,37.1%,81.9%,,,52.9%
O=C1C(Cl)=C(Nc2ccc(S(=O)(=O)c3ccc(NC4=C(Cl)C(=O)c5ccccc5C4=O)cc3)cc2)C(=O)c2ccccc21,5.2% (active),-61.8% (active),100%,-84.9% (active),78.9%,-18.5% (active),-98.4% (active),,,43.6%
